According to the supplement of paper PMC10127200:
Where a name gives a salt, the structure may show the parent alone.

What was measured:
Assay in all cases: Euclidean distance of Cell Painting phenotypic profile (signed KS, 77 features) to DMSO centroid (dimensionless distance); 5 or 10 uM (library dependent); higher = stronger phenotypic change vs DMSO (phenoactivity)
Conditions in all cases: 48 h
786-O = test system: 786-O
Procedure, shortened: (§1)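 Five cancer lines and a healthy fibroblast line received library compounds at 10 or 5 uM (library-dependent, 0.1% DMSO final) for 48 h. Stained cells were imaged confocally at 20X (9 fields/well). Harmony extracted 77 features, each scored as a signed Kolmogorov-Smirnov statistic against same-plate vehicle wells. Profiles were plate-position corrected, correlation-weighted and replicate-averaged at the top dose. Phenoactivity is the Euclidean distance from each profile to the median vehicle profile.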

A549 = test system: A549
Procedure, shortened: as §1

DU145 = test system: DU145
Procedure, shortened: as §1

FB = test system: FB
Procedure, shortened: as §1

HEPG2 = test system: HEPG2
Procedure, shortened: as §1

OVCAR4 = test system: OVCAR4
Procedure, shortened: as §1

SMILES	Euclidean distance (786-O)	Euclidean distance (A549)	Euclidean distance (DU145)	Euclidean distance (FB)	Euclidean distance (HEPG2)	Euclidean distance (OVCAR4)
Cc1c(O)c(=O)ccn1C [Deferiprone]	1.58	0.809	1.07	1.18	0.561	0.947
CC(C)(C(=O)c1cccnc1)c1cccnc1 [Metyrapone]	1.56	1.55	0.902	1.36	0.932	1.85
CC(C)(Sc1ccncc1-c1ccc(C#N)c2ccccc12)C(=O)O [Verinurad (RDEA3170)]	0.821	0.673	0.864	1.25	0.457	1.2
CC(=O)OCC(=O)[C@@]12N=C(C)O[C@@H]1C[C@H]1[C@@H]3CCC4=CC(=O)C=C[C@]4(C)[C@H]3[C@@H](O)C[C@@]12C [Deflazacort]	1.27	1.84	2.48	2.04	1.58	1.7
CN(Cc1ccc(C(C)(C)C)cc1)Cc1cccc2ccccc12 [Butenafine HCl]	0.641	0.57	0.938	0.74	0.375	1.15
O=c1c(O)c(-c2ccc(O)c(O)c2)oc2cc(O)ccc12 [Fisetin]	0.642	0.833	1.17	0.987	0.906	0.911
N#CC[C@H](C1CCCC1)n1cc(-c2ncnc3[nH]ccc23)cn1	2.03	1.27	1.36	1.23	0.819	0.709
COc1ccc(C(=O)NCc2ccc(OCCN(C)C)cc2)cc1OC [Itopride hydrochloride]	1.63	0.807	0.903	0.871	1.09	0.695
Cc1ccc([C@@H]2O[C@H](CO)[C@@H](O)[C@H](O)[C@H]2O)cc1Cc1ccc(-c2ccc(F)cc2)s1 [Canagliflozin]	1.32	1.86	0.716	1.12	0.807	1.77
CC1(C)CC(=O)c2c(C(F)(F)F)nn(-c3ccc(C(N)=O)c(N[C@H]4CC[C@H](O)CC4)c3)c2C1	3.06	2.99	3.09	3.59	3.83	2.73
NC(=O)Cc1cccc(C(=O)c2ccccc2)c1N [Nepafenac]	1.03	1.31	2.96	1.25	1.14	0.874
Cn1cnc([N+](=O)[O-])c1Sc1ncnc2[nH]cnc12 [Azathioprine]	0.644	0.642	1.33	1.04	2.09	0.817
CO/N=C(\C(=O)N[C@@H]1C(=O)N2C(C(=O)OC(C)OC(C)=O)=C(COC(N)=O)CS[C@H]12)c1ccco1 (some centres not stated) [Cefuroxime axetil]	0.923	0.763	0.929	1.28	1.28	1.41
C1CNCCN1 [Piperazine]	1.04	1.08	0.846	1.09	0.402	1.67
O=C(Nc1cc(C(F)(F)F)cc(C(F)(F)F)c1)c1cc(Cl)ccc1O	0.884	0.772	1.02	1.14	0.971	1.48
OCCOc1ccc(/C(=C(/CCCl)c2ccccc2)c2ccccc2)cc1 [Ospemifene]	0.936	1.29	0.819	0.945	1.26	1.06
N=C(N)NCCC[C@H](N)C(=O)O [L-Arginine HCl (L-Arg)]	1.3	0.522	0.828	0.796	0.566	1.14
CC(=O)Oc1cc(C(C)C)c(OCCN(C)C)cc1C [Moxisylyte hydrochloride]	0.394	0.612	1.83	1.12	0.369	0.608
CC(C)(C)c1nc(-c2cccc(NS(=O)(=O)c3c(F)cccc3F)c2F)c(-c2ccnc(N)n2)s1 [Dabrafenib Mesylate]	1.18	1.23	1.47	3.79	1.3	1.47
Nc1nc(=O)[nH]cc1F [Flucytosine]	1.25	1.12	0.998	1.16	0.392	0.975
CN(C)CCCN1c2ccccc2CCc2ccc(Cl)cc21 [Clomipramine HCl]	1.08	0.845	1.4	1.93	1.92	1.77
O=C(O)[C@]1(Cc2cccc(Nc3nccs3)n2)CC[C@@H](Oc2cccc(Cl)c2F)CC1	2.59	3.36	0.648	0.818	0.498	2.16
C[C@@H]1O[C@@H](O[C@H]2[C@H](Oc3cc(O)c4c(c3)O[C@H](c3ccc(O)cc3)CC4=O)O[C@H](CO)[C@@H](O)[C@@H]2O)[C@H](O)[C@H](O)[C@H]1O [Naringin]	1.25	1.01	0.644	1.2	0.575	1.74
CC1(C)CCC(CN2CCN(c3ccc(C(=O)NS(=O)(=O)c4ccc(NCC5CCOCC5)c([N+](=O)[O-])c4)c(Oc4cnc5[nH]ccc5c4)c3)CC2)=C(c2ccc(Cl)cc2)C1	2.06	1.55	1.25	0.81	1.11	1.16

SMILES	Euclidean distance (786-O)	Euclidean distance (A549)	Euclidean distance (DU145)	Euclidean distance (FB)	Euclidean distance (HEPG2)	Euclidean distance (OVCAR4)
CC1CS(=O)(=O)CCN1/N=C/c1ccc([N+](=O)[O-])o1 (configuration not stated) [Nifurtimox]	1.55	0.675	1.08	0.936	1.04	1.33
C[C@]12CC[C@@H]3c4ccc(OC(=O)c5ccccc5)cc4CC[C@H]3[C@@H]1CC[C@@H]2O [Estradiol Benzoate]	0.619	0.854	0.933	1.35	0.557	1.01
O=C1C(=O)N(Cc2ccc(Cl)c(Cl)c2)c2ccccc21 [Apoptosis Activator 2]	1.05	1.36	1.29	1.07	0.54	1.11
Cc1ccc(NC(=O)c2ccc(CN3CCN(C)CC3)cc2)cc1Nc1nccc(-c2cccnc2)n1 [Imatinib (STI571)]	1.85	1.68	1.9	2.04	1.78	1.48
CC1(C)CCC(c2ccc(Cl)cc2)=C(CN2CCN(c3ccc(C(=O)NS(=O)(=O)c4ccc(N[C@H](CCN5CCOCC5)CSc5ccccc5)c(S(=O)(=O)C(F)(F)F)c4)cc3)CC2)C1 [ABT-263 (Navitoclax)]	1.75	2.22	1.24	1.16	1.25	0.98
O=C(Nc1ccccc1)Nc1ccc(-c2ccc(C(=O)[C@@H]3CCC[C@H]3C(=O)O)cc2)cc1	0.735	0.898	0.804	1.29	1.92	0.814
COc1ccc(CCC(=O)Nc2nc3ccc(Cl)cc3s2)cc1OC	1.29	1.76	1.19	0.998	1.39	1.52
Fc1ccc(C(c2ccc(F)cc2)N2CCN(C/C=C/c3ccccc3)CC2)cc1 [Flunarizine 2HCl]	0.978	1.16	1.34	0.938	2.13	1.24
COc1cccc(CCc2ccccc2OCC(CN(C)C)OC(=O)CCC(=O)O)c1 (configuration not stated) [Sarpogrelate hydrochloride]	0.73	1.36	0.739	1.27	0.99	1.63
CCOC(=O)Nc1cc(-c2ccc(C)c(NS(C)(=O)=O)c2)nn2c(C)nnc12 [Bromosporine]	3.34	2.36	2.42	4.35	1.13	2.35
CCC[C@@H]1C[C@@H](C(=O)N[C@@H]([C@H]2O[C@H](SC)[C@H](O)[C@@H](O)[C@H]2O)[C@H](C)Cl)N(C)C1 [Clindamycin]	0.793	0.77	0.629	1.14	0.601	0.602
CC[C@H]1OC(=O)[C@H](C)[C@@H](O[C@H]2C[C@@](C)(OC)[C@@H](O)[C@H](C)O2)[C@H](C)[C@@H](O[C@@H]2O[C@H](C)C[C@H](N(C)C)[C@H]2O)[C@](C)(O)C[C@@H](C)[C@@H]2N[C@@H](COCCOC)O[C@H]([C@H]2C)[C@]1(C)O [Dirithromycin]	0.963	1.37	0.758	1.06	1.27	1.41
Nc1nc2c(ncn2COCCO)c(=O)[nH]1 [Aciclovir]	1.1	1.17	1.08	1.32	1.25	1.37
CCNC(=O)Nc1ccc(-c2nc3c(c(N4CCOC[C@@H]4C)n2)CCN(C2COC2)C3)cc1	3.58	3.22	1.78	4.11	3.1	4.55
O=C(O)C(Cc1ccccc1[N+](=O)[O-])=NNc1nc(-c2ccc(Cl)c(Cl)c2)cs1 (mixture of isomers)	0.716	1.16	0.992	2.32	0.514	0.642
CO[C@H]1/C=C/O[C@@]2(C)Oc3c(C)c(O)c4c(O)c(c5c(nc6cc(C)ccn65)c4c3C2=O)NC(=O)/C(C)=C\C=C\[C@H](C)[C@H](O)[C@@H](C)[C@@H](O)[C@@H](C)[C@H](OC(C)=O)[C@@H]1C [Rifaximin]	1.35	0.671	0.886	1	1.9	1.06
CN1CCc2cc3c(cc2C(=O)Cc2ccc4c(c2C1)OCO4)OCO3 [Protopine]	0.844	1.36	0.606	0.616	1.3	1.68
CC1=C(C(=O)O)N2C(=O)[C@@H](NC(=O)[C@H](N)c3ccc(O)cc3)[C@H]2SC1 [Cefadroxil hydrate]	1.09	0.5	0.78	0.785	0.893	0.794
CNCc1ccc(-c2cc(-c3nc(-c4ccc(S(=O)(=O)C(C)C)cc4)cnc3N)on2)cc1	3.55	3.91	3.77	4.87	3.55	4.32
Cc1nc(C)c(C)nc1C [Ligustrazine hydrochloride]	0.557	0.605	0.684	0.693	0.523	0.693
O=C(OC(C(F)(F)F)C(F)(F)F)N1CCN(Cc2ccc(C(F)(F)F)cc2N2CCCC2)CC1	1.62	1.13	0.875	1.46	1.27	1.66
COc1cc(Nc2ncc(F)c(Nc3ccc4c(n3)NC(=O)C(C)(C)O4)n2)cc(OC)c1OC	1.65	3.73	2.9	3.35	1.78	2.24
C=C[C@@H]1C[C@]1(NC(=O)[C@@H]1C[C@@H]2CN1C(=O)[C@H](C(C)(C)C)NC(=O)O[C@@H]1C[C@H]1CCCCCc1nc3ccc(OC)cc3nc1O2)C(=O)NS(=O)(=O)C1CC1 [Grazoprevir]	1.16	1.31	1.33	1.88	0.937	1.22
